From PubChem BioAssay (Tox21)
Values joined by “and” are separate entries in the source; they are usually repeats but may differ in a detail not shown here. Equal values may be shown once. Some compounds were tested as several samples or in several runs, with calls that do not always agree. Active and inactive are the calls of the source. Unless noted, the call rests on the fitted dose curve; in most records, active means well fitted curve in the direction sought with a large enough effect in the repeat runs; inconclusive means weak or mixed curves; inactive means no such curve, though single readings can be large; an effect the other way counts as inactive or inconclusive.

Legend:
[1] = qHTS assay to identify small molecule antagonists of the glucocorticoid receptor (GR) signaling pathway - cell viability counter screen (AID 720693); further: nearly all actives have a fitted effect of over 55% in size
[2] = qHTS assay for identifying genotoxic compounds that show differential cytotoxicity against isogenic chicken DT40 cell lines with known DNA damage response pathways - wild type cell line (AID 743012); further: nearly all actives have a fitted effect of over 60% in size; further: potency means the concentration at half of the fitted maximal effect
In short: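 Wild-type DT40 cells (300/well) exposed to compounds for 40 hours at 37 C/5% CO2. Viability read by CellTiter-Glo luminescence after 30 min at room temperature.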

[3] = qHTS assay for identifying genotoxic compounds that show differential cytotoxicity against isogenic chicken DT40 cell lines with known DNA damage response pathways - Rev3 mutant cell line (AID 743014); further: nearly all actives have a fitted effect of over 55% in size; further: potency means the concentration at half of the fitted maximal effect
[4] = qHTS assay for identifying genotoxic compounds that show differential cytotoxicity against isogenic chicken DT40 cell lines with known DNA damage response pathways - Rad54/Ku70 mutant cell line (AID 743015); further: nearly all actives have a fitted effect of over 60% in size; further: potency means the concentration at half of the fitted maximal effect
[5] = qHTS assay to identify small molecule antagonists of the thyroid receptor (TR) signaling pathway - cell viability counter screen (AID 743064); further: nearly all actives have a fitted effect of over 50% in size; further: potency means the concentration at half of the fitted maximal effect
In short: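 GH3.TRE-Luc cells, 4 h pre-plating; cpd + T3 1 nM final; 37 °C 23.5 h; CellTiter-Fluor 30 min; fluorescence read.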

[6] = qHTS assay to identify small molecule antagonists of the thyroid receptor (TR) signaling pathway (AID 743065); further: nearly all actives have a fitted effect of over 55% in size; further: potency means the concentration at half of the fitted maximal effect
In short: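 Antagonism measured as loss of luciferase signal in GH3 cells stably carrying a TRE-luciferase reporter, co-treated with compound and T3 (1 nM final) for 23.5 h at 37 C. Viability was read in the same well by CellTiter-Fluor.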

[7] = test system: thyroid hormone receptor (rat, GH3 cells); test: qHTS assay to identify small molecule agonists of the thyroid receptor (TR) signaling pathway (AID 743066; calls by dose curve)
[8] = qHTS assay to identify small molecule antagonists of the estrogen receptor alpha (ER-alpha) signaling pathway - cell viability counter screen (AID 743074; calls by dose curve;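 further: HEK293 cells carrying ER-alpha-UAS-bla reporter stimulated with 17beta-estradiol; nearly all actives have a fitted effect of over 45% in size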)
[9] = qHTS assay to identify small molecule antagonists of the estrogen receptor alpha (ER-alpha) signaling pathway using the BG1 cell line - cell viability counter screen (AID 743081);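 further: compound given together with 17beta-estradiol as the ER stimulus; series mostly up to about 70 µM; nearly all actives have a fitted effect of over 45% in size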
[10] = target: Aromatase (Homo sapiens) (UniProt P11511); test: qHTS assay to identify aromatase inhibitors (AID 743083); further: nearly all actives have a fitted effect of over 55% in size; further: potency means the concentration at half of the fitted maximal effect
[11] = qHTS assay to identify small molecule antagonists of the androgen receptor (AR) signaling pathway - cell viability counter screen (AID 743033; further: nearly all actives have a fitted effect of over 45% in size)
[12] = qHTS assay to identify small molecule antagonists of the androgen receptor (AR) signaling pathway using the MDA cell line - cell viability counter screen (AID 743041; further: nearly all actives have a fitted effect of over 45% in size)
In short: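 Cells were plated at 3,000 per well and left 5 h. Compounds in DMSO were then pinned in, followed by R1881. After 16 h at 37C, CellTiter-Fluor fluorescence gave viability.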

[13] = target: Estrogen receptor (Homo sapiens) (UniProt P03372); test: qHTS assay to identify small molecule antagonists of the estrogen receptor alpha (ER-alpha) signaling pathway (AID 743069; active means well fitted curve in the direction sought with a large enough effect in the signal ratio in the repeat runs, not every such curve was filed as active; inconclusive means weak or mixed curves, or effect the other way; inactive means no such curve, though single readings can be large or run the other way; the % refers to the signal ratio; further: potency means the concentration at half of the fitted maximal effect)
In short: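 ER-alpha-UAS-bla GripTite HEK293 line; 2% charcoal-stripped FBS overnight; plated, 4 hr 37C/5% CO2; cpd in DMSO + 17beta-estradiol, 18 hr 37C; LiveBLAzer B/G FRET substrate 2 hr RT; fluorescence intensity.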

[14] = target: Estrogen receptor (Homo sapiens) (UniProt P03372); test: qHTS assay to identify small molecule agonists of the estrogen receptor alpha (ER-alpha) signaling pathway (AID 743075; calls by dose curve;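 further: HEK293 GripTite cells with ER-alpha and UAS-driven beta-lactamase reporter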)
[15] = target: Estrogen receptor (Homo sapiens) (UniProt P03372); test: qHTS assay to identify small molecule agonists of the estrogen receptor alpha (ER-alpha) signaling pathway using the BG1 cell line (AID 743079); further: nearly all actives have a fitted effect of over 20% in size; further: potency means the concentration at half of the fitted maximal effect
[16] = qHTS assay to identify small molecule antagonists of the estrogen receptor alpha (ER-alpha) signaling pathway using the BG1 cell line (AID 743080; calls by dose curve;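 further: BG1 cells stimulated with 17beta-estradiol alongside compound; nearly all actives have a fitted effect of over 25% in size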; further: potency means the concentration at half of the fitted maximal effect)
In short: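 Endogenous full-length ER-alpha in BG1-Luc-4E2 cells drives a stably integrated 4×ERE luciferase gene; compounds were tested against 17beta-estradiol over 21.5 h, with luminescence and multiplexed viability fluorescence recorded.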

[17] = target: Androgen receptor (Homo sapiens) (UniProt P10275); test: qHTS assay to identify small molecule antagonists of the androgen receptor (AR) signaling pathway (AID 743035; active means well fitted inhibition curve with a large enough effect in the signal ratio in the repeat runs, not every such curve was filed as active; inconclusive means weak or mixed curves, or effect the other way; inactive means no such curve, though single readings can be large or run the other way; the % refers to the signal ratio; further: potency means the concentration at half of the fitted maximal effect)
In short: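 HEK293 cells stably carrying UAS-beta-lactamase reporter, 2,000/well, given compounds plus R1881 agonist and incubated 16 h at 37C. LiveBLAzer B/G FRET substrate then added for 2 h at room temperature before fluorescence reading.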

[18] = target: Androgen receptor (Homo sapiens) (UniProt P10275); test: qHTS assay to identify small molecule agonists of the androgen receptor (AR) signaling pathway (AID 743036; active means well fitted activation curve with a large enough effect in the signal ratio in the repeat runs, with a control signal flat, not every such curve was filed as active; inconclusive means weak or mixed curves, or effect the other way; inactive means no such curve, though single readings can be large or run the other way; the % refers to the signal ratio)
In short: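 AR-bla HEK293 cells, 2,000/well; 4 h preincubation 37C/5% CO2; compound (DMSO) 16 h at 37C; LiveBLAzer B/G FRET substrate 2 h RT; fluorescence intensity read-out.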

[19] = target: Androgen receptor (Homo sapiens) (UniProt P10275); test: qHTS assay to identify small molecule agonists of the androgen receptor (AR) signaling pathway using the MDA cell line (AID 743040; further: nearly all actives have a fitted effect of over 20% in size)
In short: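 Cells plated, 5 h at 37C/0% CO2; compound or DMSO pinned; 16 h at 37C; ONE-Glo added; luminescence measured after 30 min at room temperature. Reporter line: MDA-kb2 with MMTV-luciferase responsive to AR and GR.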

[20] = target: Androgen receptor (Homo sapiens) (UniProt P10275); test: qHTS assay to identify small molecule antagonists of the androgen receptor (AR) signaling pathway using the MDA cell line (AID 743042; further: nearly all actives have a fitted effect of over 55% in size)
In short: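 Antagonist mode: compounds plus R1881 agonist added to MDA-kb2 AR-luc cells, incubated 16 h at 37C. Luciferase reporter luminescence quantified, with multiplexed CellTiter-Fluor readout for cell viability.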

Measured: Potency

Chain of Estrogen receptor (Homo sapiens) (P03372 whole entry, looked up): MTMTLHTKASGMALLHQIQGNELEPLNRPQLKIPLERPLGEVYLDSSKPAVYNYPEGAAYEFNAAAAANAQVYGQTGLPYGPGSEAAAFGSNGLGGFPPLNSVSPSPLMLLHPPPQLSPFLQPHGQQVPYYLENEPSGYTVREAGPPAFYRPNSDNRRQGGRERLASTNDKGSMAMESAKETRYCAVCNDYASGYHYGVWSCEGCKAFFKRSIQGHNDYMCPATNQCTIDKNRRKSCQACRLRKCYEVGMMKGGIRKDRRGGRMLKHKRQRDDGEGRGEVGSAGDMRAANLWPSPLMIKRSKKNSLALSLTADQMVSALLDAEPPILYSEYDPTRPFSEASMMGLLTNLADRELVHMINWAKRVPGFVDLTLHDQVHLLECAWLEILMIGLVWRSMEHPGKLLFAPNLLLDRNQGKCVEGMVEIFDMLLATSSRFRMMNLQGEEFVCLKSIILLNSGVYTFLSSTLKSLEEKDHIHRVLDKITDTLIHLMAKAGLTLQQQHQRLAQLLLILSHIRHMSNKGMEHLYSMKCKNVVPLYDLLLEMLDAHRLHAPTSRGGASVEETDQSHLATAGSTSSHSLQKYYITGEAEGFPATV
Chain of Aromatase (Homo sapiens) (P11511 whole entry, looked up): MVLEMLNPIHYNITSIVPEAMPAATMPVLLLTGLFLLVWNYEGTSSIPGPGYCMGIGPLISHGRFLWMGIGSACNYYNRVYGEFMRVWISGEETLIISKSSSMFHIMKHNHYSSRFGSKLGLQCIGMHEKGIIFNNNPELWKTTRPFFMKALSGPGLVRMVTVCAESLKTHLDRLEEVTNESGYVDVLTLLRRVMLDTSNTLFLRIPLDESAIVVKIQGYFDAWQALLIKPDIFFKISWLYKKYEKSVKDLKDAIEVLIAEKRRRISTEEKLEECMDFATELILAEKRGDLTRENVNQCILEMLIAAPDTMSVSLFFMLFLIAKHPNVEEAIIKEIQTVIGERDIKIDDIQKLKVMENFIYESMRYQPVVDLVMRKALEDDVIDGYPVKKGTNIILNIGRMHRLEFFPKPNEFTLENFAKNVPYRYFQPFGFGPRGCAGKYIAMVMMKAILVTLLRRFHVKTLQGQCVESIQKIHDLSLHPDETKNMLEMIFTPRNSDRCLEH
Chain of Androgen receptor (Homo sapiens) (P10275 whole entry, looked up): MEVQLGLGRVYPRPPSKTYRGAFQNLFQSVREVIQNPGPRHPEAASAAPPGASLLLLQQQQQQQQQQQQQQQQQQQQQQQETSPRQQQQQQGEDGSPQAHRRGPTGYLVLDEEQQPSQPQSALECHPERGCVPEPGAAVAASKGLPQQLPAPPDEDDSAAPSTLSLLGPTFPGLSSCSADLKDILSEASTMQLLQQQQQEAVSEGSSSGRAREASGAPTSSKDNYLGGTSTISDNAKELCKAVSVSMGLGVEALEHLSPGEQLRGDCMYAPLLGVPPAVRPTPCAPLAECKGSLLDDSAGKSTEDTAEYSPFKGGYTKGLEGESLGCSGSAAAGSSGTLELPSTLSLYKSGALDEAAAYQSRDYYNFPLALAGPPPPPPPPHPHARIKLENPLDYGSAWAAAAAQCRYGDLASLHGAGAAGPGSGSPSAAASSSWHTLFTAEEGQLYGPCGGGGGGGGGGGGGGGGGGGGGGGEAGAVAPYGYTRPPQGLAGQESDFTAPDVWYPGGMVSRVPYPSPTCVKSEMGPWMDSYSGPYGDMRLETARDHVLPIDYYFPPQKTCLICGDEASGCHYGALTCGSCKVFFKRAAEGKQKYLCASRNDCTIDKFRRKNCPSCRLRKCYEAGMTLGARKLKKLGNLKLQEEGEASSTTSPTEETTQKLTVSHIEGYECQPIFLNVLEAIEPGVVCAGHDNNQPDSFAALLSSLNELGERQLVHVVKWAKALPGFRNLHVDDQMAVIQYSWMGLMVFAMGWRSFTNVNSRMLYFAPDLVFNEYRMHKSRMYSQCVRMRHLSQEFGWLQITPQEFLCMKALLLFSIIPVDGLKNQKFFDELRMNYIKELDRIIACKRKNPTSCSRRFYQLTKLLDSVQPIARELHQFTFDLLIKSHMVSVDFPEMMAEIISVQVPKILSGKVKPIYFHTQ

CC(C)(C)C(O)(CCc1ccc(Cl)cc1)Cn1cncn1 (stereo unspecified)
inactive: [1] | [7] | [8] | [9]
active: [2] 61.1 µM | [3] 61.9 µM and 61.1 µM | [4] 69.4 µM and 61.1 µM | [5] 68.6 µM | [6] 61.9 µM and 61.1 µM | [10] 27.6 µM and 48.6 µM

c1ccc2c(c1)Oc1ccccc1O2
inactive: [1] | [2] | [3] | [11] | [12] | [5] | [6] | [7] | [8] | [9] | [10]

O=C1CCCN1
inactive and 48.6 µM (active): [15]
not listed: [4] | [17] | [18] | [19] | [20]
inactive: all other assays above

CCCCCCCCCl
not listed: [4] | [8] | [12] | [17] | [18] | [19] | [20]
inactive: all other assays above

CC(=O)C=C(C)C
not listed: [4] | [12] | [17] | [18] | [19] | [20]
inactive: all other assays above

C#CC(C)(C)NC(=O)c1cc(Cl)cc(Cl)c1
active: [3] 68.6 µM
inactive: [1] | [11] | [12] | [5] | [6] | [7] | [8] | [9] | [10]

CC(C)C1(C)N=C(c2nc3ccccc3cc2C(=O)O)NC1=O (stereo unspecified)
not listed: [4] | [12] | [17] | [18] | [19] | [20]
inactive: all other assays above

CCOP(=S)(OCC)SCCSCC
inactive: [1] | [2] | [11] | [12] | [5] | [6] | [7] | [8] | [9] | [10]

NCC(O)c1ccc(O)cc1 (stereo unspecified)
inactive: [1] | [2] | [3] | [11] | [5] | [6] | [7] | [8] | [9] | [10]

Nc1ccc(Br)cc1
active: [13] 3.47 µM [inconclusive]
not listed: [4] | [12] | [17] | [18] | [19] | [20]
inactive: all other assays above

Clc1ccccc1Cl
inactive: [1] | [2] | [3] | [11] | [5] | [6] | [7] | [8] | [9] | [10]

CCNc1nc(NC(C)(C)C)nc(SC)n1
active: [3] 60.3 µM | [4] 54.5 µM
not listed: [2] | [6] | [17] | [18] | [19] | [20]
inactive: all other assays above

CCCN(CCC)N=O
not listed: [4] | [17] | [18] | [19] | [20]
inactive: all other assays above

CON(C)C(=O)Nc1ccc(Cl)c(Cl)c1
inactive and 54.5 µM (active): [4]
not listed: [2] | [6] | [16] | [17] | [18] | [19] | [20]
inactive: all other assays above

CCCC1COC(Cn2cncn2)(c2ccc(Cl)cc2Cl)O1 (stereo unspecified)
active: [2] 55.5 µM and 12.2 µM | [3] 27.8 µM and 19.3 µM | [17] 49.9 µM and 43.6 µM | [6] 55.5 µM and 54.5 µM | [16] 27.8 µM and 68.6 µM | [10] 31.2 µM and 24.3 µM
not listed: [4] | [11] | [12] | [15] | [20]
inactive: all other assays above

CN1C(=O)CN=C(c2ccccc2)c2cc(Cl)ccc21
inactive: [1] | [2] | [3] | [11] | [5] | [7] | [8] | [9]

ClCCBr
not listed: [4] | [17] | [18] | [19] | [20]
inactive: all other assays above

CN(C)[C@@H]1C(=O)C(C(N)=O)=C(O)[C@@]2(O)C(=O)C3=C(O)c4c(O)cccc4[C@@](C)(O)[C@H]3C[C@@H]12
inactive: [1] | [2] | [3] | [11] | [5] | [6] | [7] | [8] | [9] | [10]

CC(Br)C(=O)O (stereo unspecified)
not listed: [4] | [12] | [13] | [17] | [18] | [19] | [20]
inactive: all other assays above

Cc1cc(Cl)ccc1O
inactive: [1] | [2] | [3] | [11] | [12] | [5] | [6] | [7] | [8] | [9] | [10]

Nc1ccc(Oc2ccc(N)cc2)cc1
active: [10] 54.5 µM
inactive: [1] | [3] | [11] | [12] | [5] | [8] | [9]

[O-][Cl+2]([O-])O
inactive: [1] | [11] | [12] | [5] | [13] | [8] | [14] | [15] | [16] | [9] | [10]

CC(C)NC(=O)N1CC(=O)N(c2cc(Cl)cc(Cl)c2)C1=O
active: [3] 54.5 µM
not listed: [4] | [5] | [12] | [17] | [18] | [19] | [20]
inactive: all other assays above

COC(=O)NC(=S)Nc1ccccc1NC(=S)NC(=O)OC
active: [2] 61.1 µM | [3] 61.1 µM
not listed: [4] | [8] | [12] | [17] | [18] | [19] | [20]
inactive: all other assays above

COP(N)(=O)SC (stereo unspecified)
not listed: [4] | [12] | [17] | [18] | [19] | [20]
inactive: all other assays above

CC(C)OC(=O)Nc1cccc(Cl)c1
not listed: [4] | [12] | [16] | [17] | [18] | [19] | [20]
inactive: all other assays above

C=CC(N)=O
inactive: [1] | [11] | [12] | [5] | [13] | [8] | [14] | [15] | [16] | [9] | [10]

Cc1ccc(N)cc1N
not listed: [2] | [3] | [4] | [12] | [17] | [18] | [19] | [20]
inactive: all other assays above

CCC[N+](=O)[O-]
inactive: [1] | [2] | [3] | [11] | [12] | [5] | [6] | [7] | [8] | [9] | [10]

c1cc2c3c(cccc3c1)CC2
inactive and 61.1 µM (active): [4]
not listed: [2]
inactive: all other assays above

O=NN1CCCC1
not listed: [4] | [17] | [18] | [19] | [20]
inactive: all other assays above

C1CC2OC2CC1C1CO1 (stereo unspecified)
not listed: [4] | [12] | [17] | [18] | [19] | [20]
inactive: all other assays above

CN=C=S
not listed: [4] | [5] | [17] | [18] | [19] | [20]
inactive: all other assays above

O=c1[nH]c2ccccc2c(=O)o1
not listed: [4] | [17] | [18] | [19] | [20]
inactive: all other assays above

Cc1ccccc1O
not listed: [4] | [12] | [17] | [18] | [19] | [20]
inactive: all other assays above

c1ccc(OP(Oc2ccccc2)Oc2ccccc2)cc1
not listed: [4] | [12] | [17] | [18] | [19] | [20]
inactive: all other assays above

O=c1n(Cl)c(=O)n(Cl)c(=O)n1Cl
not listed: [4] | [12] | [17] | [18] | [19] | [20]
inactive: all other assays above

CC(C)C#N
inactive: [1] | [2] | [3] | [11] | [12] | [5] | [6] | [7] | [8] | [9] | [10]
